# Assay outcomes as filed in PubChem BioAssay.
# MIN6 prolif-1: inducers of beta-cell replication in MIN6 cells. proliferation, % at 10 µM. MIN6 cells proliferation, ATPlite luminescence, 48 h; cells starved in 0.2% serum; 100% = growth in 10% serum. actives 0.29% (n = 330,000);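 active = compounds whose signal lies at least 3.5 SD above the mean of all wells on their plate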
# OPRM1-OPRD1 ag: agonists of human mu-delta opioid receptor heterodimerization | P35372+P41143 | cells, OPRM1-OPRD1 heterodimerization, luminescence | activation, % at 9.3 µM | actives 0.3% (n = 340,000); in the data active = activation above about 18%
# Target sequence (P35372 whole entry, looked up): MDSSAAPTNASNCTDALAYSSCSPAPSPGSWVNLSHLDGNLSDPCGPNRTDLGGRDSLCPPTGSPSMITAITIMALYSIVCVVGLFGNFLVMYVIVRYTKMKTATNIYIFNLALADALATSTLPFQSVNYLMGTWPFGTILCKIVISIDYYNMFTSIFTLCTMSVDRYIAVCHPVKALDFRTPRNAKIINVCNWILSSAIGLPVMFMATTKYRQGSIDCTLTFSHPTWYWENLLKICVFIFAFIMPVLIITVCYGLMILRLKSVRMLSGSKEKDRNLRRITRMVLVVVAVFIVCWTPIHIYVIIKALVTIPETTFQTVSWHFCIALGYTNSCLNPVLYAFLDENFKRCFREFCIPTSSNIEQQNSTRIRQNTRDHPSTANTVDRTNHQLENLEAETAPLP
# Target sequence (P41143 whole entry, looked up): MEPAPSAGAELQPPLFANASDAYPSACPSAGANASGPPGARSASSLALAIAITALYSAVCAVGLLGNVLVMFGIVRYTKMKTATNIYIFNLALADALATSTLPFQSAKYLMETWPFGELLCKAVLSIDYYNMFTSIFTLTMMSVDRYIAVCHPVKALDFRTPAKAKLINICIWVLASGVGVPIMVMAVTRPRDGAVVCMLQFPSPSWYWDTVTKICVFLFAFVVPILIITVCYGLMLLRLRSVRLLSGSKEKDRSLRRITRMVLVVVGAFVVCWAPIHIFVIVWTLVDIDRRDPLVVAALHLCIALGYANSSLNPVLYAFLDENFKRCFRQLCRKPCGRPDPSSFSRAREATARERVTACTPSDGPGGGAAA
# p-CIP stab down: lowers stability of the mouse p/CIP coactivator protein | Q05BA5 | F442A p/CIP-EGFP cells, EGFP fluorescence, 16 h | decrease of EGFP signal, % at 10 µM | actives 0.01% (n = 290,000) | AID 1984;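 active = EGFP signal decrease of at least 30% at 10 µM or well 3 SD below plate mean, unless failing retest; inactive = the rest, including hits failing retest or dose response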
# MOR-DOR inv ag: inverse agonists of human mu-delta opioid receptor heterodimerization | P35372+P41143 | cell-based MOR-DOR heterodimer luminescence, inverse agonism | inhibition, % at 9.3 µM | actives 0.21% (n = 340,000); in the data active = inhibition above about 22%, passing the limit was not always enough
# HTR5A ag: HTR5A agonism, opioid heterodimer counter-screen; P47898; HTR5A agonist assay, luminescence, cell-based; activation, % at 9.3 µM; actives 0.61% (n = 340,000); AID 504692; in the data active = activation mostly above about 9.5%, no sharp cut-off; inactive = mostly below about 7.6%
# HTR5A inv ag: inverse agonist of human HTR5A in OPRM1-OPRD1 counter-screen; inhibition, % at 9.3 µM; actives 0.083% (n = 340,000); HTR5A cell line, luminescence, inverse agonism; P47898; AID 504634; in the data active = inhibition mostly above about 23%, no sharp cut-off; inactive = mostly below about 18%
# MIN6 prolif-2: MIN6 beta-cell replication induction, confirmed. shares compounds with MIN6 prolif-1. MIN6 beta-cell proliferation, ATPlite luminescence, 48 h; cells kept in 0.2% serum; scaled between 0.2% and 10% serum. proliferation increase, % at 50 µM. 920 tested, under 10 active;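 active = proliferation increase above 40% at any of the four tested concentrations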
# Numbers stand for hits; – = inactive; · = no result given. In the library only some 1.4% were active in any assay of this set; here they are far more common.
SMILES,MIN6 prolif-1,OPRM1-OPRD1 ag,p-CIP stab down,MOR-DOR inv ag,HTR5A ag,HTR5A inv ag,MIN6 prolif-2
O=C(NNC(=O)c1ccc2ccccc2c1)c1ccc(Cl)c(Cl)c1,·,–,·,–,–,–,·
Cc1cc(C)n(C(=O)COc2ccc([N+](=O)[O-])cc2)n1,5.3,–,–,–,–,–,–
CCOc1cc(-n2cnnn2)c(OCC)cc1NC(=O)c1cnccn1,–,–,–,–,–,–,·
CCN(C(=O)CN1CCCCC1)c1c(N)n(Cc2ccccc2)c(=O)[nH]c1=O,–,–,·,–,–,–,·
CCCCOCCCn1c(-c2ccco2)nc2nc3ccccc3nc21,7.8,–,–,–,–,–,–
COc1ccc(-c2cn3c(C)c(C(=O)Nc4ccncc4)sc3n2)cc1,–,–,–,–,–,–,·
CN(C(=O)c1cccc(NC(=O)Cc2ccc(NC(=O)C3CCCN(C(=O)CCc4ccccc4)C3)cc2)c1)C1CCCC1 (stereo unspecified),·,–,·,–,–,–,·
CCOc1cc(N2CCOCC2)c(OCC)cc1NC(=O)c1cnccn1,9.3,·,·,·,·,·,–
Cc1cccc(OC(C)C(=O)Nc2ccc3c(c2)OCCO3)c1 (stereo unspecified),·,–,·,–,–,–,·
NC1=NC(=O)C(c2ccccc2)(c2ccccc2)S1,·,–,·,–,–,–,·
O=S(=O)(NNc1ncc(C(F)(F)F)cc1Cl)c1ccccc1,–,–,·,–,–,–,·
O=C(Nc1ccccc1Br)c1cccc2ccccc12,8.7,·,·,·,·,·,–
N#CC(C#N)=C1NC2(CCCCC2)Cc2ccccc21,5.2,–,–,–,–,–,–
FC(F)(F)c1ccc(C2[C@H]3CN(Cc4ccc(-c5ccccc5)cc4)[C@H](c4ccccc4)C34CC2(c2cccnc2)C4)cc1 (stereo partly specified),–,·,–,·,·,·,·
Cc1c(NC(=O)C(C)OC(=O)CCc2c[nH]c3ccccc23)c(=O)n(-c2ccccc2)n1C (stereo unspecified),12,–,·,–,–,–,–
Cc1ccc(OCCC(=O)OCC(=O)Nc2c(C)nn(-c3ccccc3)c2C)cc1,–,–,·,–,–,–,·
Fc1cccc(Nc2nc3ccccc3n3nnnc23)c1,13,–,–,–,–,–,–
O=C(/C=C/c1ccc(S(=O)(=O)N2CCOCC2)cc1)NC(CO)C(O)c1ccc([N+](=O)[O-])cc1 (stereo unspecified),–,–,·,–,–,–,·
CCCCNC(=O)Nc1nnc(C(C)(C)C)s1,5.1,–,–,–,–,–,–
CCn1c(C)c(C(=O)O)c2cc(OC)c3ccccc3c21,–,–,–,–,–,–,·
CC1CCCCCCC1OC(=O)c1ccccc1C(=O)O (stereo unspecified),·,–,·,–,–,–,·
CN(C(=O)CN1CCCCCC1)c1c(N)n(Cc2ccccc2)c(=O)[nH]c1=O,12,–,·,–,–,–,–
COc1ccc(-c2nn3c(C4CCCCC4)nnc3s2)cc1OC,9.1,–,–,–,–,–,–
Cn1cccc1C(=O)OCC(=O)N1CCN(c2ccccc2)CC1,–,–,·,–,–,–,·
Cc1ccc(S(=O)(=O)N(CC(=O)N=Nc2c(O)[nH]c3ccccc23)c2ccc(C)c(C)c2)cc1,·,–,–,–,–,–,·
SMILES,MIN6 prolif-1,OPRM1-OPRD1 ag,p-CIP stab down,MOR-DOR inv ag,HTR5A ag,HTR5A inv ag,MIN6 prolif-2
CS(=O)(=O)N1CCC(C(=O)NCc2ccco2)CC1,7.7,–,–,–,–,–,–
Clc1ccc2c(c1)-c1nnc(Br)n1-c1ccccc1S2,–,–,–,–,–,–,·
Cc1ccc(N(CC(=O)NC2CCCC2)C(=O)CCC(=O)Nc2nccs2)c(C)c1,21,–,–,–,–,–,–
Cc1[nH]nc(C(=O)NN=Cc2ccccc2Cl)c1N=NN(C)C,·,–,·,–,–,–,·
Nc1ccc(S(=O)(=O)N2CCCc3ccccc32)cc1,14,–,–,–,–,–,–
COC(=O)Cn1cnc2c(Cl)nc(F)nc21,·,–,·,–,–,–,·
C/C(=N\NC(=O)C1CC1)c1ccccc1O,11,–,–,–,–,–,–
Cc1cccc(C)c1NC(=O)CSc1nc(C2CC2)nc2ccccc12,0.0,–,–,–,–,–,–
CN(CC(=O)Nc1c(Cl)cccc1Cl)C(=O)CCNS(=O)(=O)c1ccccc1C(F)(F)F,12,–,·,–,–,–,–
Brc1nnc2n1-c1ccccc1Sc1ccccc1-2,5.6,–,–,–,–,–,–
CC1CCN(C(=O)c2[nH]cnc2C(=O)Nc2ccon2)CC1,–,–,·,–,–,–,·
O=C(NNC(=O)c1ccccc1-n1cccc1)c1cncc(Br)c1,–,–,·,–,–,–,·
CCOC(=O)C1(C(=O)OCC)NC(=O)CC1C(C)C (stereo unspecified),·,–,·,–,–,–,·
COc1ccc(/C(C)=N/NC(=O)C(NC(=O)c2ccccc2)c2n[nH]c(=O)c3ccccc23)c(OC)c1 (stereo unspecified),6.8,–,–,–,–,–,–
C[C@H](CO)N1C[C@H](C)[C@@H](CN(C)S(=O)(=O)c2ccccc2)Oc2c(NC(=O)CCC(F)(F)F)cccc2C1=O,–,–,·,–,–,–,·
Cc1cccc(C)c1OCC(=O)Nn1c(COc2ccccc2)nc2ccccc2c1=O,19,–,–,–,–,–,–
CC1CCCC(C)N1C(=O)COC(=O)c1ccc2ccccc2n1 (stereo unspecified),–,–,·,–,–,–,·
CSc1cccc(NC(=O)CNC(=O)C2CCCCC2)c1,11,–,–,–,–,–,–
O=C(NC(=S)Nc1ccccc1C(=O)O)c1cncc(Br)c1,–,–,–,–,–,–,·
CNCc1cc(Br)c(OCC(=O)Nc2ccccc2OC)c(OC)c1,–,–,–,–,–,–,·
COc1ccc(/C(C)=N/NC(=O)CNC(=O)c2cccnc2)c(OC)c1,6.4,–,–,–,–,–,–
CC(=O)N1CCOc2ccc(S(=O)(=O)NC[C@H]3O[C@@H](n4ccc(=O)[nH]c4=O)[C@H](O)[C@@H]3O)cc21,·,–,·,–,–,–,·
COc1cc(/C=C2\C(=O)N(C)C(=S)N2C)ccc1O,–,–,–,–,–,–,·
CC(C)(O)C(=O)N=Nc1c(O)[nH]c2ccccc12,–,–,–,–,–,–,·
CCOC(=O)c1c(NC(=O)Cc2cccs2)sc(C(=O)N2CCCCC2)c1C,9.5,–,–,–,–,–,–
COc1cc(/C=C/C(=O)OCC(=O)c2ccc(S(=O)(=O)N3CCCCC3)cc2)cc(OC)c1OC,–,–,·,–,–,–,·
O=C(O)C1CC(=O)N(Cc2ccccc2)C1 (stereo unspecified),–,–,–,–,–,–,·
C#CCOC(=O)c1ccccc1C(=O)n1nnc2ccccc21,–,–,–,–,–,–,·
